Data reported in PubChem BioAssay (NCI).
Compounds without any hit were thinned out: in the full panel of roughly 83,000, 20% have a hit.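 Treatment: one concentration, 48 hours, 96-well format. Scoring: percent growth, with anything below 10 considered active.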 Unmarked numbers belong to inactive results. The source made the active and inactive calls.

Columns and labels:
Test in all cases: NCI-60 one-dose screen, 48 h (100 = growth as untreated, 0 = no growth, -100 = all killed)
Details in all cases: 10 µM unless noted
[1] = test system: SK-MEL-2 melanoma
[2] = test system: EKVX NSCLC
[3] = test system: SN12C renal
[4] = test system: UO-31 renal
[5] = test system: TK-10 renal
[6] = test system: A498 renal
[7] = test system: CCRF-CEM leukemia
[8] = test system: MOLT-4 leukemia
[9] = test system: SR leukemia
[10] = test system: RPMI-8226 leukemia
[11] = test system: OVCAR-8 ovarian
[12] = test system: OVCAR-5 ovarian
[13] = test system: OVCAR-4 ovarian
[14] = test system: SK-OV-3 ovarian
[15] = test system: IGROV1 ovarian
[16] = test system: OVCAR-3 ovarian
[17] = test system: HS 578T breast
[18] = test system: NCI/ADR-RES ovarian
[19] = test system: T-47D breast
[20] = test system: ACHN renal

Structure (SMILES)	growth [1]	growth [2]	growth [3]	growth [4]	growth [5]	growth [6]	growth [7]	growth [8]	growth [9]	growth [10]	growth [11]	growth [12]	growth [13]	growth [14]	growth [15]	growth [16]	growth [17]	growth [18]	growth [19]	growth [20]
C=C1C(=O)O[C@H]2[C@H]1CC/C(COC(=O)CCCCCCCC(=O)OC/C1=C/CC[C@@]3(C)O[C@H]3[C@H]3OC(=O)C(=C)[C@@H]3CC1)=C\CC[C@@]1(C)O[C@@H]21	59.9%	18.5%	4.85% (active)	-22.1% (active)	3.41% (active)	109%	5.92% (active)	2.39% (active)	0.728% (active)	3.72% (active)	1.92% (active)	44.4%	26.7%	101%	-13.3% (active)	2.34% (active)	9.65% (active)	28.6%	–	–
C#CC[C@@H]1C[C@]2(C)[C@H]3CC[C@@H]4[C@H]5[C@H](C(=C)C)CC[C@]5(C(=O)O)CC[C@@]4(C)[C@]3(C)CC[C@H]2C(C)(C)[C@H]1O	80.3%	55.4%	39.3%	23.5%	85.7%	82.7%	34.1%	26.8%	45.5%	24.1%	45.8%	95.7%	-18.7% (active)	74.3%	60.2%	-33.5% (active)	33.4%	44%	51.1%	–
C[C@H](Oc1cc(-c2cnn(C3CCNCC3)c2)cnc1N)c1c(Cl)ccc(F)c1Cl	71.1%	79.6%	54.2%	61.7%	88.7%	68%	34.6%	14%	-22.1% (active)	23.3%	77.7%	94.3%	66.7%	87.2%	71.9%	72.3%	56.5%	85.1%	55.7%	–
Cc1ccc(SC2c3ccc(C)cc3Oc3nc(N)c(C#N)c(N)c32)cc1 (configuration not stated)	65.3%	–	79.9%	48.5%	69.3%	106%	7.82% (active)	7.29% (active)	-11.8% (active)	12.8%	95%	121%	74.8%	102%	25.9%	55.2%	96.2%	92.1%	16.8%	68.1%
O=C(Nc1cc(=O)[nH]c(=O)[nH]1)C(Cl)Cl	105%	114%	98%	88.8%	101%	100%	96%	98.4%	98.6%	101%	102%	112%	112%	107%	108%	113%	95.4%	111%	91.4%	–
Cc1nnc(/N=C2\NC(=O)/C(=C/c3ccsc3)S2)s1	95.5%	93.6%	99.7%	81.2%	96.7%	–	95.1%	95%	103%	94%	104%	107%	90.6%	89.5%	90.7%	93.3%	96.4%	94.8%	–	–
COc1ccc(-c2[nH]c3ccc(OC)cc3c2C=C(C#N)C#N)cc1	34.3%	36.5%	63.1%	50.1%	70.4%	52.6%	11.1%	27.3%	-3.05% (active)	-11.5% (active)	57.3%	55.8%	39.5%	41.7%	39.1%	-14.1% (active)	52.4%	1.87% (active)	33.8%	–
COC1=CC=CC2(OC)C3(O)CCCc4cccc(c43)N3C(=O)COC132 (configuration not stated)	93.9%	98.6%	101%	82.1%	96.7%	98.4%	94.8%	97.8%	109%	92.4%	99.2%	104%	96.6%	107%	94.7%	109%	93.7%	101%	97.7%	–
COCCOC(=O)COc1ccc(OC)cc1	120%	–	99.7%	88.9%	108%	88.2%	104%	90.7%	88.2%	97.3%	101%	104%	94.2%	112%	101%	95.4%	101%	104%	–	106%
COc1ccccc1N1CCN(CCCOc2ccc(C(=O)/C=C3/C(=O)Nc4ccccc43)cc2)CC1	72.2%	53.5%	69.7%	44.5%	87.1%	–	15.6%	18.6%	19.8%	34.9%	65.9%	32.4%	45.2%	79.7%	67.7%	66.1%	26.7%	73%	33.3%	–
OCCNc1nc(NCCO)nc(Nc2ccc(C3=NN(c4ccc(Cl)cc4)C(c4ccc(Cl)cc4)C3)cc2)n1 (configuration not stated)	52%	65%	80.1%	45.5%	87.6%	85.7%	25.1%	29.4%	25.5%	27.7%	65.3%	110%	65.6%	84.1%	78.9%	40.7%	62%	73.8%	55.8%	–
O=C(Nc1ccccc1)NS(=O)(=O)c1c[nH]c(=S)[nH]c1=O	91.5%	99.6%	103%	89.3%	97.6%	112%	113%	90.8%	87.3%	103%	94.9%	113%	105%	69.9%	106%	110%	108%	104%	75.1%	–
COc1ccc(C(=S)c2cc(OC)c(OC)c(OC)c2)cc1OC(=O)CCl	41.9%	71.8%	34.6%	45.5%	65.2%	16%	14.3%	15.3%	11%	26.9%	14.4%	66.9%	52.9%	25.3%	24.4%	8.17% (active)	37.8%	7.4% (active)	62.6%	–
Cc1nccc2c3ccc(OCc4cn(-c5ccccc5)nn4)cc3n(CCCc3ccccc3)c12	91.7%	69.9%	75.6%	54.6%	71.6%	53.8%	77.4%	35.3%	33.5%	31.6%	55.6%	91.2%	71.2%	69.7%	89.1%	68.6%	65.5%	70.4%	78.4%	–
Cc1cccc(C)c1NC(=O)CN(CC(C)C)CC(O)COc1ccccc1 (configuration not stated)	93.8%	85.2%	104%	85.8%	96.9%	63.8%	96.9%	88.2%	92.1%	89.2%	–	99.9%	86.9%	90.1%	94.3%	111%	118%	86.7%	85.3%	–
C=C(C)[C@@H]1CC[C@]2(C(=O)NCCCO)CC[C@]3(C)[C@H](CC[C@@H]4[C@@]5(C)CCCNC(C)(C)[C@@H]5CC[C@]43C)[C@@H]12	94.1%	77.5%	70.9%	56.1%	91.2%	95.8%	–	30.5%	-19.5% (active)	29%	87.4%	88%	69.3%	85.5%	75.9%	79.2%	61.9%	82.7%	43.8%	–
